We go through 52 molecules from ChEMBL document CHEMBL3988442, “University of Dundee, Small-Polar-MMV Screening Library” (2021).

The whole screen tested about 48,000 compounds, of which about 13,000 (27%) showed an effect of 50% or more. This is one part of the list.

This test has as its system Wolbachia pipientis. The test is described as follows: Anti-Wolbachia Cell-Based Screen. Type of test: functional. Also on record: scale not given: in the data most compounds retested in dose-response had high values. The note with it: 5 µM.
As to `CN(C)CCN(Cc1ccccn1)C(=O)Nc1cccc(F)c1`, the “Percent Effect” value stood at 19.37%.
`O=C(CNC(=O)c1c[nH]c2ccccc12)NCCCn1ccnc1`: the “Percent Effect” value was found to be 13.72%.
Turning to `O=C1NCCCc2c1oc1ccc(O)c(CN3CCOCC3)c21`, the “Percent Effect” value is 142.2%.
In the case of `CN(CCc1ccccn1)[C@@H]1CCN(c2cccc(C#N)n2)C[C@H]1O`, the “Percent Effect” value is recorded as 16.97%.
For `c1ccc(-n2nnnc2CN2CCCC(Cn3cncn3)C2)cc1` (configuration not stated), the “Percent Effect” value is listed as 0.4093%.
On to `CSc1nccn1-c1cccc(C(=O)NCCCN2CCOCC2)c1`, for which the “Percent Effect” value is listed as 1.615%.
As to `CCN(CC)C(CNS(=O)(=O)NCc1ccccc1)c1ccco1` (configuration not stated), the “Percent Effect” value is reported as -8.171%.
As to `Cc1occc1C(=O)N1CCCS1(=O)=O`, the “Percent Effect” value was found to be 102.9%.
With `CCCS(=O)(=O)N1CCN(c2cc(-n3cnc(C)c3C)ncn2)CC1`, the “Percent Effect” value is reported as -4.672%.
To `Cc1ccc(-c2nn(-c3cccc(F)c3)cc2CN(C)CCO)o1` belongs -10.45%.
To `CCN(C)C1CCCc2nc(C)sc21` (configuration not stated) belongs -11.76%.
For the molecule `CC(CNC(=O)Nc1cn[nH]c1)N1CCc2ccccc2C1` (configuration not stated), the “Percent Effect” value is reported as -5.86%.
Then `O=C(NC1CCC1)c1n[nH]c2c1CNCC2`, with -9.631%; and `CCc1noc(CN2CCN(C(=O)c3ccccc3F)CC2)n1`, with 117.4%.
Regarding `COCCNC(=O)NC(C)COc1ccc(F)cc1F` (configuration not stated), the “Percent Effect” value is recorded as 119.4%.
For `NC(=O)C(CNC(=O)Cc1ccsc1)Cc1ccc(F)cc1` (configuration not stated), the “Percent Effect” value amounted to 90.7%.
With `CC(C)c1cc(C(=O)O)nc2[nH]c(=O)[nH]c(=O)c12`, the “Percent Effect” value is 113.5%.
`Cc1cccc(NCCOc2cccc(C#N)c2)c1C(N)=O`: the “Percent Effect” value came out at -11.96%.
Turning to `O=C(NCCn1nc(-n2cncn2)ccc1=O)c1ccc(F)cc1F`, the “Percent Effect” value turned out to be 119.8%.
With `CC(SCCC(=O)NC(N)=O)c1ccccc1F` (configuration not stated), the “Percent Effect” value turned out to be -10.14%.
For the molecule `Cn1cc(NC(=O)NCc2ccoc2)ccc1=O`, the “Percent Effect” value is listed as 13.17%.
`CCN(CC)C1CCN(c2ncnc3c2CCN(C(=O)C2CC2)C3)C1` (configuration not stated): the “Percent Effect” value is recorded as -6.613%.
Regarding `Cc1noc(C)c1-c1cc(CCC2CN(CCC(N)=O)CCO2)ncn1` (configuration not stated), the “Percent Effect” value was determined as 120.1%.
For the molecule `F[C@@H]1CN(CC2CC2)C[C@@H]1OCc1nc2ccc(C(F)(F)F)cc2[nH]1`, the “Percent Effect” value was -10.92%.
For `Cc1csc(CN2CC[C@H]3C[C@H](c4nnc(C)[nH]4)O[C@@H]3C2)n1`, the “Percent Effect” value is 1.224%.
For the molecule `CC(C)c1cc(NCc2csc(N(C)C)n2)nc(N)n1`, the “Percent Effect” value is -34.84%.
Then `Cc1ccnc(C2CN(Cc3cnn(-c4ccccc4C(=O)O)c3)C2)n1`, with 148.5%; and `CN(C)c1cc(CNC(=O)c2cc(Cl)ccn2)ccn1`, with 157.2%; and `CCN(CC)C(=O)[C@@H]1C[C@@H](N)CN1c1nc(N2CCCC2)nc(C)c1C`, with -2.729%.
As for `Cn1cc(CCCNS(=O)(=O)N2CCCC2c2ccco2)cn1` (configuration not stated), the “Percent Effect” value is on record as -2.203%.
Then `CCCOCC1CCN(C(=O)Cn2cccc(OC)c2=O)C1` (configuration not stated), with -15.28%; and `Cc1ccc(C(C)NC(=O)N2CCN(C(=O)CC(F)(F)F)CC2)o1` (configuration not stated), with -14.24%; and `Cc1ccc(CN2CC[C@H]3C[C@H](c4nc(C5CC5)cs4)O[C@@H]3C2)o1`, with 7.352%.
For the molecule `Cc1nnc2n1CCN(C(=O)C(OC1CCCC1)c1ccccc1)C2` (configuration not stated), the “Percent Effect” value is recorded as 0.08716%.
Turning to `CC(C)N1[C@H](CN2CCCC2)C[C@@H]2CN(C(=O)c3ccoc3)CC[C@@H]21.O=C(O)C(F)(F)F.O=C(O)C(F)(F)F`, the “Percent Effect” value is given as -8.643%.
Take `COCCN1CCC(NCc2ccc(Cl)cc2)C1` (configuration not stated): the “Percent Effect” value is 79.9%.
For the molecule `COc1cccc(C(=O)N2CCCC(c3cc(C)[nH]n3)C2)c1OC` (configuration not stated), the “Percent Effect” value worked out at 3.009%.
On to `CN(C)c1ncc(-c2ccncc2)c(CCNC(=O)C2CC2)n1`, for which the “Percent Effect” value is on record as 144.3%.
For the molecule `CN(Cc1ccc(F)c2cccnc12)C1CCS(=O)(=O)C1` (configuration not stated), the “Percent Effect” value was 8.686%.
In the case of `Cc1nc(CN(C)C(=O)c2cc(C)sc2NC(=O)C(C)(C)C)no1`, the “Percent Effect” value is -2.602%.
To `COc1ccc(CNC(=O)Nc2ccc(S(=O)(=O)C(F)F)cc2)cc1` belongs 6.35%; to `NC(=O)C1CCN(Cn2nc(-c3ccccc3)oc2=O)CC1`, -3.823%.
On to `Cc1noc([C@@H]2C[C@H]3OCC[C@H]3N(CC3CCCC3)C2)n1.O=C(O)C(F)(F)F`, for which the “Percent Effect” value is listed as -10.41%.
For the molecule `Cc1ncsc1CCN(C)C(=O)CN1CC2(CCCC2)CC1=O`, the “Percent Effect” value is given as -2.773%.
Regarding `CCOc1ccc2[nH]c(=O)c(CN3CCC(O)CC3)cc2c1`, the “Percent Effect” value was determined as -5.024%.
Take `CC(=O)N1CCCN(C(=O)NC(C)c2ccc(C)o2)CC1` (configuration not stated): the “Percent Effect” value was -7.479%.
As for `CCNC(=O)C1CCCN(c2cccc(C(F)(F)F)n2)C1` (configuration not stated), the “Percent Effect” value is reported as 5.494%.
Regarding `COc1ncccc1NC(=O)N1CCC(CN2CCOCC2)CC1`, the “Percent Effect” value is reported as 40.61%.
Consider `COc1cccc(-n2c(C)cc(C(=O)O)c2C)c1`, for which the “Percent Effect” value was 1.282%.
Then `CS(=O)(=O)N1CCC(Nc2ccnc3ccc(Cl)cc23)CC1`, with -4.778%.
For `CCOc1cc(C(=O)O)cc(-c2ccccc2)c1OC`, the “Percent Effect” value is listed as -26.33%.
Turning to `COC(=O)C(NC(=O)CCc1ccco1)c1cc(F)ccc1F` (configuration not stated), the “Percent Effect” value stood at 117.5%.
